Experiment [1] in a line: qHTS assay to identify small molecule antagonists of the vitamin D receptor (VDR) signaling pathway - cell viability counter screen (AID 743225; active = well fitted curve in the direction sought with a large enough effect in the repeat runs; an effect the other way counts as inactive or inconclusive; also: nearly all actives have a fitted effect of over 50% in size). Summed up: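 Same-well multiplex: following 16 h treatment of HEK 293T cells carrying a UAS-driven beta-lactamase reporter with compound and agonist (3 nM final), and a 2 h FRET substrate step, CellTiter-Glo was added and luminescence read after 30 min.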
On the technique in general: Quantitative high-throughput screening tests each substance at several concentrations.

A short description of experiment [2]: qHTS assay to identify small molecule agonists of the NFkB signaling pathway - cell viability counter screen (AID 1159515). Also: series mostly up to about 61 µM; nearly all actives have a fitted effect of over 55% in size. Summed up:
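Tox21 library compounds were tested for cytotoxicity against NFkB-bla ME-180 cells during a 5 hr exposure at 37 C. CellTiter-Glo luminescence served as the viability read-out.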

Experiment [3] is described as follows: qHTS assay to identify small molecule agonists of the endoplasmic reticulum stress response signaling pathway (AID 1159516; active = well fitted activation curve with a large enough effect in the signal ratio in the repeat runs, not every such curve was filed as active; the % refers to the signal ratio). Summed up:
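Fluorescence at 460 and 530 nm (405 nm excitation) reports beta-lactamase from an ER stress response element in HeLa cells treated 5 hr at 37 C.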

Experiment [4] can be described thus: qHTS assay to identify small molecule agonists of the endoplasmic reticulum stress response signaling pathway - cell viability counter screen (AID 1159517). Also: series mostly up to about 61 µM; nearly all actives have a fitted effect of over 50% in size. The method, boiled down:
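Steps: seed 1,500 ESRE-bla HeLa cells per well; incubate overnight at 37 C, 5% CO2; add compounds in DMSO for 5 hr; run FRET substrate 2 hr RT; add CellTiter-Glo, wait 30 min, read luminescence.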

A short description of experiment [5]: qHTS assay to identify small molecule antagonists of the retinoid-related orphan receptor gamma (ROR-gamma) signaling pathway - cell viability counter screen (AID 1159520; active = well fitted curve in the direction sought with a large enough effect in the repeat runs; an effect the other way counts as inactive or inconclusive; also: nearly all actives have a fitted effect of over 50% in size). The method, boiled down: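 Tet-on ROR gamma CHO cells were given compounds for 2 hr, then doxycycline hyclate at 1 uM final, and incubated 16 hr at 37 C. Viability was measured as ATP content by CellTiter-Glo luminescence.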

The target of experiment [6] is Nuclear receptor ROR-gamma (Homo sapiens) (UniProt P51449). Nature of the experiment: qHTS assay to identify small molecule antagonists of the retinoid-related orphan receptor gamma (ROR-gamma) signaling pathway (AID 1159521; active = well fitted curve in the direction sought with a large enough effect in the repeat runs; an effect the other way counts as inactive or inconclusive;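 also: CHO cells with doxycycline inducible ROR-gamma driving an RORE luciferase reporter; top concentration of the series differs between compounds; nearly all actives have a fitted effect of over 50% in size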). The method, boiled down:
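Inducible-expression reporter assay: doxycycline (1 uM final) switched on RORγ in CHO cells bearing a ROR response element-luciferase construct, with test compounds present from 2 h beforehand. Decreased luminescence after 16 h defined antagonist activity.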

Experiment [7] can be described thus: qHTS assay to identify small molecule agonists of the AP-1 signaling pathway - cell viability counter screen (AID 1159525). Also: nearly all actives have a fitted effect of over 55% in size. Summed up:
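Same-well cytotoxicity counter screen of the Tox21 10K library in ME-180 cells. The readout is ATP-dependent luminescence after 5 h compound treatment. Data are normalised to DMSO and tetra n-octyl ammonium bromide controls.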

Experiment [8] in a line: qHTS assay to identify small molecule agonists of the AP-1 signaling pathway (AID 1159526).
Experiment [9] deals with Retinoic acid receptor RXR-alpha (Homo sapiens) (UniProt P19793). Nature of the experiment: qHTS assay to identify small molecule agonists of the RXR signaling pathway (AID 1159527). Also: nearly all actives have a fitted effect of over 35% in size. Also: potency is read from the fitted curve at half-maximal effect. The method, boiled down: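 Compounds in DMSO were added to RXR-alpha-UAS-bla HEK 293T cells kept in 2% charcoal-stripped serum, and incubated 16 hr at 37 C with 5% CO2. Reporter signal came from a 2 hr B/G FRET substrate step.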

A short description of experiment [10]: qHTS assay to identify small molecule agonists of the RXR signaling pathway - cell viability counter screen (AID 1159529; active = well fitted curve in the direction sought with a large enough effect in the repeat runs; an effect the other way counts as inactive or inconclusive). Summed up: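 Counter screen: CellTiter-Glo luminescence. Cells: RXR-alpha-UAS-bla HEK 293T. Medium: 2% charcoal-stripped FBS. Treatment: 16 h, 37 C. Reagent incubation: 30 min, RT.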

Results filed as inconclusive are left out. Values without a mark were called inactive. The source made the active and inactive calls. Unless noted, calls follow the shape of the full dose curve.

Chain of Retinoic acid receptor RXR-alpha (Homo sapiens) (P19793 whole entry, looked up): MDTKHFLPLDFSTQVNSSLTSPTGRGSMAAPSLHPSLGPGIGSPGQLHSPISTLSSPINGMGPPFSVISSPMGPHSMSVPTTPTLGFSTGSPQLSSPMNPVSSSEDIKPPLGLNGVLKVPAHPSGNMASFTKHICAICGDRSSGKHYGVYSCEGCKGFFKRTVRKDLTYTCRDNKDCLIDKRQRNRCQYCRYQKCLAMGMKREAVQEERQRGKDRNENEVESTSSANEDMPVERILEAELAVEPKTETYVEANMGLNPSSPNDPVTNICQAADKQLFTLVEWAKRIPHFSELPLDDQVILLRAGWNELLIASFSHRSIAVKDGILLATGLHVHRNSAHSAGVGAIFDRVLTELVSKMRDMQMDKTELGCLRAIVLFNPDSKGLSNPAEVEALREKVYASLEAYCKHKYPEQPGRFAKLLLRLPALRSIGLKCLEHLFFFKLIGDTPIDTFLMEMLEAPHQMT

Consider `CCCCc1ccc(Cl)cc1`, for which the call in experiment [1], in experiment [2], in [4], in experiment [5], in [6] and in experiment [7] was inactive. Besides, the Potency result in [3], in experiment [8], in experiment [9] and in experiment [10] was “inactive” in each case.
Take `CN(C)CCC[C@@]1(c2ccc(F)cc2)OCc2cc(C#N)ccc21`: the outcome in [1], in experiment [2], in experiment [4], in [5], in [6] and in experiment [7] was inactive. Moreover, the Potency result in experiment [3], in experiment [8], in experiment [9] and in [10] was “inactive” in each case.
Take `Cc1ccc2cccnc2c1`: the call in [2], in experiment [4], in experiment [5], in [6] and in experiment [7] was inactive. Moreover, the Potency result in experiment [3], in experiment [8], in experiment [9] and in [10] was “inactive” throughout.
With `CCCCN=C(N)N=C(N)N`, the compound was called inactive in experiment [1], in experiment [2], in experiment [4], in experiment [5], in experiment [6] and in experiment [7]. The Potency result in experiment [3], in experiment [8], in experiment [9] and in [10] was “inactive” each time.
In the case of `CC[N+](C)(CC)CC`, the compound was classed as inactive in experiment [1], in experiment [2], in [4], in [5], in experiment [6] and in [7]. For the same compound, the Potency entry in experiment [3], in experiment [8], in experiment [9] and in [10] was “inactive” throughout.
As for `CCCCCCC(=O)c1ccccc1`, the outcome in [1], in [2], in [4], in experiment [5], in [6] and in experiment [7] was inactive. Also, the Potency entry in [3], in [8], in [9] and in experiment [10] was “inactive” in each case.
In the case of `CC12CCCC=C1C(=O)OC2=O` (stereo not drawn), the compound was classed as inactive in experiment [1], in experiment [2], in experiment [4], in experiment [5], in experiment [6] and in experiment [7]. Besides, the Potency entry in [3], in experiment [8], in experiment [9] and in experiment [10] was “inactive” each time.
Consider `N[C@H]1C(O)O[C@H](CO)[C@@H](O)[C@@H]1O` (stereo partly drawn), for which the call in [1], in [2], in experiment [4], in [5], in experiment [6] and in experiment [7] was inactive. The Potency result in [3], in [8], in experiment [9] and in experiment [10] was “inactive” in each case.
Turning to `CC(C)c1cc(C(C)C)cc(C(C)C)c1`, the compound was classed as inactive in [1], in [2], in [4], in [5], in experiment [6] and in experiment [7]. Moreover, the Potency entry in experiment [3], in experiment [8] and in experiment [10] was “inactive” each time. Also, the Potency in experiment [9] was 15.5 µM (active).
As to `CC(C)OCCO`, the compound was classed as inactive in experiment [1], in [2], in [4], in experiment [5], in [6] and in experiment [7]. Moreover, the Potency entry in [3], in [8], in [9] and in experiment [10] was “inactive” throughout.
For `Cc1cc(=O)oc2cc(O[C@@H]3SC[C@@H](O)[C@H](O)[C@H]3O)ccc12`, the compound was classed as inactive in experiment [1], in experiment [2], in experiment [4], in experiment [5], in experiment [6] and in [7]. The Potency entry in [3], in experiment [8], in experiment [9] and in [10] was “inactive” each time.
Take `O=C(O)CCC(=O)Nc1ccc(S(=O)(=O)Nc2nccs2)cc1`: the call in experiment [1], in [2], in [4], in experiment [5], in [6] and in experiment [7] was inactive. The Potency entry in experiment [3], in [8], in experiment [9] and in experiment [10] was “inactive” each time.
With `Cc1nc2ccc(Cl)cc2[nH]1`, the compound was called inactive in experiment [2], in [4], in experiment [5], in [6] and in experiment [7]. Moreover, the Potency entry in experiment [3], in experiment [8], in experiment [9] and in [10] was “inactive” throughout.
On to `O=C(O)Cc1ccccc1Oc1ccc(Cl)cc1Cl`, for which the result in [2], in experiment [4], in experiment [5], in experiment [6] and in [7] was inactive. The Potency entry in experiment [3], in experiment [8], in [9] and in [10] was “inactive” in each case.
As for `CCN1CCN(C(=O)N[C@@H](C(=O)N[C@@H]2C(=O)N3C(C(=O)O)=C(CSc4nnnn4C)CS[C@H]23)c2ccc(O)cc2)C(=O)C1=O`, the call in [2], in [4], in experiment [5], in [6] and in experiment [7] was inactive. Further, the Potency result in experiment [3], in [8], in [9] and in experiment [10] was “inactive” throughout.
For `CC(C)(Sc1cc(C(C)(C)C)c(O)c(C(C)(C)C)c1)Sc1cc(C(C)(C)C)c(O)c(C(C)(C)C)c1`, the call in experiment [1], in experiment [2], in [4], in experiment [5], in experiment [6] and in [7] was inactive. Also, the Potency result in [3], in [8], in experiment [9] and in [10] was “inactive” throughout.
For `CCCC(=O)CC`, the outcome in experiment [2], in [4], in experiment [5], in experiment [6] and in experiment [7] was inactive. Further, the Potency result in experiment [3], in experiment [8], in experiment [9] and in experiment [10] was “inactive” each time.
On to `CC[C@@]1(c2ccccc2)NC(=O)N(C)C1=O`, for which the result in experiment [1], in experiment [2], in experiment [4], in experiment [5], in experiment [6] and in experiment [7] was inactive. For the same compound, the Potency result in [3], in experiment [8], in [9] and in experiment [10] was “inactive” each time.
Regarding `CCc1ccc(CC)cc1`, the call in experiment [1], in [2], in [4], in experiment [5], in experiment [6] and in experiment [7] was inactive. Moreover, the Potency entry in [3], in experiment [8], in experiment [9] and in experiment [10] was “inactive” throughout.
`CCCCCCCCCCCBr`: the result in [1], in experiment [2], in [4], in [5], in experiment [6] and in experiment [7] was inactive. The Potency result in [3], in experiment [8], in experiment [9] and in experiment [10] was “inactive” in each case.
Regarding `COc1cc(NS(=O)(=O)c2ccc(N)cc2)ncn1`, the result in [1], in [2], in [4], in experiment [5], in [6] and in experiment [7] was inactive. The Potency result in [3], in experiment [8], in [9] and in experiment [10] was “inactive” throughout.
Regarding `C=CC(C)(CCC=C(C)C)OC(=O)C(C)C` (stereo not drawn), the call in [2], in [4], in experiment [5], in [6] and in [7] was inactive. Also, the Potency result in experiment [3], in [8], in experiment [9] and in experiment [10] was “inactive” throughout.
For the compound `Cc1ccc2ccccc2n1`, the result in experiment [2], in [4], in [5], in [6] and in [7] was inactive. Also, the Potency entry in experiment [3], in experiment [8], in experiment [9] and in [10] was “inactive” in each case.
